Compound activity: PubChem, several laboratories
SMARCA2 act: SMARCA2 (BRM) function activators, primary screen, cell-based, luminescence, high throughput | MG213 cells, MMTV-luciferase reporter, dexamethasone, overnight | activation, % at 9.1 µM | hit rate 1% among 370,000 | AID 652017, 2013; in the data active means activation above about 7.8%
ABCB6 inh MLPCN: ABCB6 transporter inhibitors, primary screen, K562-ABCB6 cells, flow cytometry, MLPCN library; K562-ABCB6 porphyrin accumulation, 1 h; stronger effect = lower value; fluorescence ratio to DMSO, % at 10 µM; hit rate 0.19% among 360,000;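 active means fluorescence ratio to DMSO below 75%, the collection mean minus 3 SD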;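 further: signal is porphyrin accumulated inside mitochondria; lower ratio means ABCB6 inhibition with less porphyrin fluorescence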
MsrA inh: bovine MsrA enzyme inhibitors, primary screen, biochemical, absorbance, HTS; purified bovine MsrA, absorbance read-out; hit rate 0.75% among 360,000; inhibition, % at 15.5 µM; in the data active means inhibition above about 4.5%
MsrA act: bovine MsrA enzyme activators, primary screen, biochemical, absorbance, HTS | Methionine sulfoxide reductase A (Bos taurus) | purified bovine MsrA, absorbance read-out | activation, % at 10.6 µM | hit rate 0.3% among 360,000; in the data active means activation above about 7.5%
ABCB6 inh CP1: ABCB6 transporter inhibitors, confirmation, K562-ABCB6 cells, flow cytometry, cherry pick 1. shares compounds with ABCB6 inh MLPCN. K562-ABCB6 porphyrin accumulation, 1 h; stronger effect = lower value. ratio response (% of DMSO), % at 10 µM. 700 tested, under 10 active;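 active means repeat-averaged ratio response below 75% of DMSO, the collection mean minus 3 SD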;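 further: median porphyrin fluorescence at 575 nm with 488 nm excitation from mitochondria; lower ratio means less porphyrin signal so ABCB6 inhibition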
Of the large screens only hits and unclear results are named; the others gave an inactive call (follow-up assays come after a bar, where shown). Compounds with a hit are over-represented: about 2.1% of the library has one in this group of screens.

COc1ccc(C(=O)NC2=NCCS2)cc1	ABCB6 inh MLPCN 74.0 | ABCB6 inh CP1 inactive
C/C(C=NNC(=O)CSc1nc2ccccc2n1C)=C\c1ccccc1	none (no result: ABCB6 inh MLPCN, MsrA inh, MsrA act)
O=c1c2ccccc2c(-c2ccccc2)nn1-c1cc(Cl)ccc1[N+](=O)[O-]	ABCB6 inh MLPCN 73 | ABCB6 inh CP1 inactive
CC(C)(C)c1ccc(Cn2nnc3c(=O)[nH]c(C4CCCN(C(=O)Cc5cccs5)C4)nc32)cc1 (centres undefined)	none
Cc1ccc(-c2cc(C(=O)NN=Cc3cccc(Oc4ccccc4)c3)[nH]n2)cc1C	none (no result: ABCB6 inh MLPCN, MsrA inh, MsrA act)
COc1cc(/C=N/NC(=O)c2cccs2)ccc1OCc1ccccc1	none
CN(C)c1ccc(C=NNC(=S)Nc2ccc(F)cc2)cc1	none
CC1CCN(C(=O)CCc2nnc3ccc(N4CCC5(CC4)OCCO5)nn23)CC1	none | ABCB6 inh CP1 inactive
CC(C)(CNC(=O)c1ccc(S(=O)(=O)Nc2cccc(C(F)(F)F)c2)cc1)N1CCOCC1	ABCB6 inh MLPCN 72.0 | ABCB6 inh CP1 inactive
CCN1CCN(C(=O)c2ccc3c(=O)n(Cc4ccccc4OC)c(=S)[nH]c3c2)CC1	ABCB6 inh MLPCN 69.0 | ABCB6 inh CP1 inactive
Cc1cc(N)n(-c2ccccc2)n1	none
CCCCCN(C(=O)CCC(=O)OCc1cc(C)ccc1C)c1c(N)n(CCCC)c(=O)[nH]c1=O	none | ABCB6 inh CP1 inactive
COc1ccc2c(c1OC)C(=O)N(c1cccc(C)c1)C2	none
CCCCCN(C(=O)CCC(=O)OCC(=O)NCCc1ccccc1)c1c(N)n(CCCC)c(=O)[nH]c1=O	none | ABCB6 inh CP1 inactive
O=C(NCCN1CCC(n2c(=O)[nH]c3ccccc32)CC1)c1ccncc1	none
CC(C)(C)c1ccc(Cn2nnc3c(=O)[nH]c(C4CCN(C(=O)c5ccco5)CC4)nc32)cc1	none | ABCB6 inh CP1 inactive
Cc1cc2nc(-c3ccc(SCC(=O)N4CCOCC4)nc3)[nH]c2cc1C	none
CC(=O)Nc1cccc(-c2ccnc3c2CC(C)(C(=O)Nc2cccc(C(F)(F)F)c2)O3)c1 (centres undefined)	none | ABCB6 inh CP1 inactive
CC(C)(C)NC(=O)c1cccc(NC(=O)c2cccc(O)c2)c1	ABCB6 inh MLPCN 63 | ABCB6 inh CP1 inactive
CC(C)(C)c1ccc(Cn2nnc3c(=O)[nH]c(C4CCN(C(=O)Cc5cccs5)CC4)nc32)cc1	ABCB6 inh MLPCN 68.0 | ABCB6 inh CP1 inactive
CCn1cc([N+](=O)[O-])c(C(=O)Nc2ccn(Cc3ccccc3F)n2)n1	ABCB6 inh MLPCN 71 | ABCB6 inh CP1 inactive
CCOC(=O)CC[C@@]1(C(=O)OCC)C[C@@H](CC(=O)NCc2cccs2)C(=O)N2CCCC=C21	none (no result: ABCB6 inh MLPCN, MsrA inh, MsrA act)
COc1cc(NC(=O)COC(=O)CCCC2=NS(=O)(=O)c3ccccc3N2)cc(OC)c1	none | ABCB6 inh CP1 inactive
CCN1CCN(C(=O)CCc2nnc3ccc(N4CCC5(CC4)OCCO5)nn23)CC1	none | ABCB6 inh CP1 inactive
COc1ccc(NC(=O)c2cc(CN3C(=O)c4ccccc4C3=O)ccc2OC)cn1	ABCB6 inh MLPCN 70 | ABCB6 inh CP1 inactive
CCC(NC(=O)CCCN1C(=O)COc2ccc(C)cc21)c1ccccc1 (centres undefined)	none (no result: ABCB6 inh MLPCN, MsrA inh, MsrA act)
O=C(N/N=C/C=C/c1ccccc1)c1cc(C2CC2)[nH]n1	none
O=C(c1ccccc1)N1CCN=C1c1ccccc1	none
CCOc1cc(CCNC(=O)c2cc3sccc3n2CC)ccc1OC	none (no result: ABCB6 inh MLPCN, MsrA inh, MsrA act)
C#CCNC(=O)C[C@H]1C[C@@]2(C(=O)OC)C(=C[C@H](C(C)(C)C)O[C@@H]2C)N(Cc2cccc3ccccc23)C1=O	none (no result: ABCB6 inh MLPCN, MsrA inh, MsrA act)
O=C(Nc1nnc(-c2ccccc2)o1)c1cc(Cl)sc1Cl	ABCB6 inh MLPCN 69.0 | ABCB6 inh CP1 inactive
Clc1ccccc1C1CC(c2ccccc2)=Nc2ccccc2N1 (centres undefined)	none
Cc1c(NC(=O)C2CCCN(S(=O)(=O)c3ccccc3[N+](=O)[O-])C2)c(=O)n(-c2ccccc2)n1C (centres undefined)	none (no result: ABCB6 inh MLPCN, MsrA inh, MsrA act)
CCOc1cc(C(=O)N2CCN(C/C=C/c3ccccc3)CC2)cc(OCC)c1OCC	ABCB6 inh MLPCN 67.0 | ABCB6 inh CP1 inactive
Cc1ccc(CN(C)C(=O)c2ccccc2Oc2ccccc2)o1	ABCB6 inh MLPCN 67.0 | ABCB6 inh CP1 inactive
CCOC(=O)C1CCN(S(=O)(=O)c2ccc(C(=O)OC)cc2)CC1	none | ABCB6 inh CP1 inactive
CC(=O)Nc1ccc(C(=O)O)cc1	none
CCOC(=O)CC[C@@]1(C(=O)OCC)C[C@@H](CC(=O)NCCCN2CCCC2=O)C(=O)N2CCCC=C21	none (no result: ABCB6 inh MLPCN, MsrA inh, MsrA act)
